The list is not random: actives were taken first. Their share in the collection is about 27%.
CYP2C19 activ – human CYP2C19 activators, primary screen, biochemical, luminescence; Cytochrome P450 2C19 (Homo sapiens), P33261; recombinant CYP2C19, luciferin-H EGE luminescence; active compounds read high; 0 = fully inhibited enzyme, 1 = untreated enzyme; activation factor at 5 µM; 96,000 tested, under 10 active; AID 1025, 2008;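 active = activation factor of at least 2 at 5 µM in the primary screen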;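 also: 0 = wells with 2.5 mM tranylcypromine and 1 = vehicle-only wells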
Target sequence (P33261 whole entry, looked up): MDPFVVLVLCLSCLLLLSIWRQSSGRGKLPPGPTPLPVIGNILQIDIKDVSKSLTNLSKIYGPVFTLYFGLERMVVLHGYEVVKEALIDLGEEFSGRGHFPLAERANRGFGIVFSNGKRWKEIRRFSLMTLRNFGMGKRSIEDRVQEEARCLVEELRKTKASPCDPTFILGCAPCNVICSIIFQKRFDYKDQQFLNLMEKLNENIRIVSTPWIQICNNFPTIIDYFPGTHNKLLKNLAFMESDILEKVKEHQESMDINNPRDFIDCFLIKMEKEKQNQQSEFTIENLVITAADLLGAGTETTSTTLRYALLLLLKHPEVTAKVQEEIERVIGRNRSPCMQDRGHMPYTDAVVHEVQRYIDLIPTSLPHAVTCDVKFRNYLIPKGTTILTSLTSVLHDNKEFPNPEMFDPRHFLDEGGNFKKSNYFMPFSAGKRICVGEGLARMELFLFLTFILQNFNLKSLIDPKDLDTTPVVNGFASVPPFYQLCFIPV
CYP2C9 inhib – blockers of cytochrome P450 2C9 activity – biochemical, luminescence, ADME assay, primary screen. CYP2C9 Supersomes, luciferin-H conversion. inhibition, % at 5 µM. P11712. 96,000 compounds, 20% hits;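 active = blocking of liver enzyme CYP2C9 beyond about 50% at 5 µM, limit read from the data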
CYP2C9 act – human CYP2C9 activators, primary screen, biochemical, luminescence. Cytochrome P450 2C9 (Homo sapiens), P11712. recombinant CYP2C9, luciferin-H conversion; active compounds read high; factor 1 = untreated enzyme, 0 = blocked. activation factor at 5 µM. 96,000 compounds, 1.4% hits;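 active = activation factor of 2 or more for CYP2C9 at a 5 µM dose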;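 also: 0 = sulfaphenazole-blocked wells and 1 = vehicle-only wells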
sEH activator – soluble epoxide hydrolase activators, primary screen, biochemical, human sEH; Bifunctional epoxide hydrolase 2 (Homo sapiens), P34913; purified human sEH enzymatic activity, activator screen; activation, % at 2 µM; 91,000 compounds, 0.04% hits; AID 717, 2007; in the data active = activation above about 37%
sEH inh – soluble epoxide hydrolase inhibitors, primary screen, biochemical, human sEH; recombinant human sEH enzymatic activity assay; inhibition, % at 2 µM; 91,000 compounds, 0.34% hits; in the data active = inhibition above about 80%
CYP2C19 inhib – blockers of cytochrome P450 2C19 activity – biochemical, luminescence, ADME assay, primary screen. P33261. CYP2C19 Supersomes, luciferin-H EGE luminescence, 30 min. inhibition, % at 5 µM. 96,000 compounds, 21% hits. AID 778, 2007;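 active = CYP2C19 inhibition above a set limit at 5 µM in the primary screen, cut at about 50% in these data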;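 also: plate controls were negative control wells for no effect and 2.5 mM tranylcypromine positive control for full effect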
The depositor's hits bear a star; nt = no result given.

SMILES	CYP2C19 activ	CYP2C9 inhib	CYP2C9 act	sEH activator	sEH inh	CYP2C19 inhib
CCOC(=O)C1CCCN(C(=O)Nc2ccccc2)C1 (stereo not given)	0.6	5.9	0.9	-9.8	9.6	43.3
O=C(Nc1ccc(S(=O)(=O)N2CCOCC2)cc1)c1ccc(CN2CCc3ccccc3C2)cc1	0.8	55.1*	0.4	-12.4	12.8	23.1
COc1ccc(CN2CC(C(=O)NCc3cccc(OC)c3)CC2=O)cc1 (stereo not given)	0.5	0.1	1	5.4	-5.8	46.8
CCC(=O)N/C(=N\OCc1ccc(F)cc1)c1nonc1NC(=O)CC	0.3	11.5	0.9	-7.4	4.8	65.0*
Cc1ccc2c(c1)NC(=O)C(CC(=O)NCCN(CC(C)C)CC(C)C)O2 (stereo not given)	1	51.3*	0.5	-3.1	2.2	4.5
CCOC(=O)N1CCN(C(=O)CN(c2ccc(Cl)c(C(F)(F)F)c2)S(C)(=O)=O)CC1	0.4	11.7	0.9	nt	nt	56.4*
CCOC(=O)C1CCCN(C(=O)c2sc3nc(-c4ccccc4)cn3c2C)C1 (stereo not given)	0.4	56.0*	0.4	5.0	-2.1	59.1*
C=CCNCC(=O)NN=C(c1ccccc1)c1ccccc1	0.8	9.3	0.9	2.5	-2.9	20.2
O=C(O)c1ccc(CSc2nnc(Cc3ccccc3)o2)cc1	1.1	0.7	1	-2.1	3.0	-7.4
Cc1ccc(OCCSc2ncnc3nc[nH]c23)cc1	0.3	53.8*	0.5	-13.6	9.8	73.0*
O=C(NNS(=O)(=O)c1ccccc1)c1ccncc1	1.2	-21.8	1.2	-1.0	3.1	-15.6
Cc1cc2ncn(-c3ncnc4scc(-c5ccccc5)c34)c2cc1C	0.7	16.0	0.8	-7.0	6.3	25.9
CCN(CCCNC(=O)CCn1c(=O)[nH]c2ccccc2c1=O)c1ccccc1	0.4	24.6	0.8	-54.9	55.2	62.4*
CCCCCCCCNC(=O)CCNC(=O)c1ccc(C(C)(C)C)cc1	0.4	51.8*	0.5	-44.5	44.6	55.4*
CCCn1c(-c2ccc(OC)cc2)nc2ccccc21	0.9	9.5	0.9	1.1	-1.5	10.6
Cc1ccc(C(=O)N(c2ccccc2)C2CC(C)N(C(=O)c3ccco3)c3ccccc32)cc1 (stereo not given)	0.5	94.1*	0.1	-4.7	6.0	52.0*
CCOC(=O)N1CCN(S(=O)(=O)c2cc(OCC(N)=O)c(C)cc2Cl)CC1	0.5	7.0	0.9	3.7	-5.6	48.5
CCCCOC(=O)c1ccc(NC(=O)CSC2=Nc3ccccc3C3CC=NN23)cc1 (stereo not given)	0.6	85.8*	0.1	4.4	-3.6	38.5
CCS(=O)(=O)NC(C)C(c1cccs1)N1CCN(c2ccc(F)cc2)CC1 (stereo not given)	0.6	18.9	0.8	-10.2	12.2	36.2
Cc1ccc(-c2nnc(N3CCN(C(=O)CN4C(=O)c5ccccc5C4=O)CC3)c3ccccc23)cc1	nt	nt	nt	0.0	-0.7	nt
Cc1ccc(S(=O)(=O)N(C)CC(=O)N2CCCC2)cc1	nt	nt	nt	17.2	-17.2	nt
CCc1ccc(CNc2ccc(O)cc2)cc1	0.2	22.6	0.8	5.7	-5.4	82.2*
Cc1nc(C)c(C(=O)C2=C(O)C(=O)N(CCCN(C)C)C2c2ccco2)s1 (stereo not given)	0.9	28.1	0.7	nt	nt	6.8
COc1ccccc1C(=O)NC(C)c1nc2ccccc2[nH]1 (stereo not given)	0.4	54.8*	0.5	nt	nt	55.7*
Cc1ccc(C(=O)c2cc([N+](=O)[O-])ccc2N2CCN(C)CC2)cc1	0.9	16.7	0.8	-6.1	7.0	11.7
SMILES	CYP2C19 activ	CYP2C9 inhib	CYP2C9 act	sEH activator	sEH inh	CYP2C19 inhib
CC1=CC(C)(C)N(C(=O)c2ccc(F)cc2)c2cc3c(cc21)OCO3	0	96.7*	0	1.3	-1.3	95.2*
CC(C)N(C(=O)CSc1nnnn1C1CCCC1)C(C)C	0.2	28.2	0.7	-9.9	8.9	80.6*
Clc1ccc(OCCn2ccnc2)c(Cl)c1	0	96.3*	0	-4.0	9.1	95.1*
COC(=O)CSc1ncnc2c1cnn2Cc1ccccc1	0.3	31.7	0.7	-5.7	5.1	68.5*
COc1ccc(C)cc1S(=O)(=O)NC1CCCCC1C (stereo not given)	0.1	89.4*	0.1	7.3	-8.1	85.2*
CCNC(=O)N1CCOCC1	1	4.6	1	-6.6	8.7	-0.2
CC(C)C(=O)Nc1nnc(CCN2CCOCC2)s1	1.2	-15.3	1.2	3.3	-2.8	-17.0
COC(=O)c1cc(Br)c(=O)n(Cc2ccc3c(c2)OCO3)c1	0.1	79.9*	0.2	nt	nt	87.2*
CCCc1nc(SCC(=O)N2CCc3ccccc32)c2c(=O)n(C)c(=O)n(C)c2n1	0.9	50.0*	0.5	nt	nt	10.8
CCN(CC)S(=O)(=O)c1ccc2oc(C(=O)NC(C)C)c(C)c2c1	1	26.0	0.7	nt	nt	-2.5
C(=C\c1nc2ccccc2[nH]1)/c1ccccc1	0.3	60.5*	0.4	-16.2	17.9	72.0*
COc1cc(OC)cc(C(=O)N[C@H](C(=O)Nc2ccccc2N2CCOCC2)C(C)C)c1	0.5	41.6	0.6	-1.6	2.8	48.1
Cc1cc(N=Cc2cc(Br)ccc2O)no1	1.1	-17.1	1.2	-2.9	1.1	-13.6
O=C(CN1C(=O)C2CC=CCC2C1=O)NC1CCCc2ccccc21 (stereo not given)	1.2	5.4	0.9	-12.0	13.1	-17.8
CCOC(=O)CSc1ncnc2c1sc1nc(N3CCOCC3)c3c(c12)CCCC3	0.8	54.1*	0.5	-5.2	8.1	17.9
COc1cc2c(cc1OC)C(=S)NC(C)(C)C2	0.9	16.2	0.8	-8.6	5.9	14.4
Cc1ccc(-c2noc(CCCC(=O)Nc3cccnc3)n2)cc1	1	34.3	0.7	nt	nt	-2.3
Cc1ccc2c(CC(=O)N3CCN(S(=O)(=O)c4ccc5c(c4)OCCO5)CC3)coc2c1	0.6	71.6*	0.3	7.8	-8.2	41.2
O=C(Nc1cccc(Cl)c1)N(CCN1CCOCC1)Cc1cccc(Cl)c1	0.2	94.3*	0.1	-14.2	13.9	84.6*
COCCn1c(SCC(=O)NCc2ccco2)nnc1C(C)C	nt	nt	nt	0.7	2.5	nt
Cc1ccc(C=C2C(=O)c3ccccc3C2=O)s1	0.9	48.0	0.5	4.3	-1.3	13.0
O=C(c1ccccc1NS(=O)(=O)c1ccc(F)cc1)N1CCCC1	0.7	11.4	0.9	12.6	-10.4	31.2
Cc1ccc(-c2nnc(N3CCN(c4ccccn4)CC3)c3ccccc23)cc1	0.5	31.6	0.7	4.7	-1.4	46.5
COc1cc(C2=NOC(C(=O)Nc3ccc(C(C)=O)cc3)C2)cc(OC)c1OC (stereo not given)	1.1	2.4	1	4.5	-3.9	-11.5
CC1CN(C2CCN(S(=O)(=O)Cc3ccccc3)CC2)CC(C)O1 (stereo not given)	1.1	2.3	1	nt	nt	-8.8
Cc1cccnc1NC(=O)C12CCC(C)(C(=O)O1)C2(C)C (stereo not given)	0.9	24.5	0.8	-5.6	4.6	5.6
O=C(Cc1ccccc1)NCc1nc2ccccc2[nH]1	nt	nt	nt	-9.2	13.6	nt
N#Cc1c(-c2ccccc2)ccn(Cc2ccc(Cl)cc2)c1=O	0.6	54.5*	0.5	0.3	-2.4	36.0

Screens as filed in PubChem.
